An excerpt weighted towards active compounds, which were near 1.1% of everything screened.
SRC1 inh = inhibitors of human steroid receptor coactivator 1 (SRC1). HEK293 GAL4-SRC1 luciferase reporter, luminescence. inhibition, % at 3.6 µM. Q15788. AID 588354. 360,000 tested, 0.12% active;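 active = inhibition above the campaign mean plus 3 SD, with each screening campaign given its own cutoff, cut at about 60% in these data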
SRC3 inh = inhibits human SRC3 coactivator | 360,000 tested, 0.17% active | inhibition, % at 3.6 µM | HEK293 GAL4-SRC3 luciferase reporter, luminescence;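 active = inhibition above a per-campaign cutoff, the mean of all compounds plus 3 SD, cut at about 60% in these data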;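 also: higher means less SRC3-driven luciferase light from the GAL4 reporter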
COUP-TFII inh = inhibitors of human COUP-TFII (NR2F2); P24468; inhibition, % at 8.6 µM; HEK293T NGFI-A luciferase reporter, luminescence; AID 686940; 370,000 tested, 0.7% active;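 active = inhibition above a per-plate cutoff, mean inhibition of test wells between control levels plus 3 SD, cut at about 38% in these data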;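 also: cells cotransfected with COUP-TFII expression vector driving the NGFI-A reporter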
NR5A2 inv ag = NR5A2 inverse agonism in reporter assay. HEK293T StAR-luciferase reporter, LRH-1 transfected, 24 h. AID 602396. O00482. inhibition, % at 3.6 µM. 360,000 tested, 0.13% active;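 active = inhibition above the mean inhibition of all tested compounds plus 3 SD, cut at about 73% in these data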
SRC2 inh = inhibits human steroid receptor coactivator 2. 370,000 tested, 0.17% active. Q15596. AID 651957. HEK293 GAL4-SRC2 luciferase reporter, luminescence. inhibition, % at 9 µM;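 active = inhibition above the mean inhibition of all tested compounds plus 3 SD, set per campaign, cut at about 52% in these data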
GalR3 antagonist = human GalR3 antagonism. HEK293 GalR3-CNG cAMP membrane potential fluorescence; galR3 body fused to GalR1 C-terminus. AID 651719. 360,000 tested, 0.44% active. inhibition, % at 3 µM;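 active = inhibition above the screen-wide average plus 3 SD, cut at about 13% in these data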;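 also: forskolin and galanin both at EC90 stimulate the cells; cAMP rise reported by CNG channel membrane potential dye signal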
GalR3 antag conf = confirmation of human galanin receptor 3 antagonists. shares compounds with GalR3 antagonist. HEK293 GalR3 CNG cAMP biosensor, membrane potential fluorescence; galR3 fused to GalR1 carboxy tail; challenged with forskolin and galanin at EC90. inhibition, % at 3 µM. 1,600 tested, 59% active. AID 652245;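 active = inhibition above the primary screen's cutoff, the mean inhibition of all screened compounds plus 3 SD, cut at about 13% in these data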
HEK-CNG parental = acts as nonspecific agonist in parental HEK-CNG cells; 1,600 tested, 10% active; HEK293-CNG parental cells, cAMP membrane potential fluorescence; normalised: DMSO wells 0%, forskolin wells 100%; activation, % at 3 µM; shares compounds with GalR3 antagonist; in the data active = activation above about 1.3%
Large screens that a line does not name were inactive (follow-up assays come after a bar, where shown).

COc1cc(/C=N/N=C(N)N)ccc1OCc1ccc(Cl)cc1	GalR3 antagonist 92.0 | GalR3 antag conf 44.7 | HEK-CNG parental 1.8
COc1ccc(C2c3c(-c4cc(Cl)c(C)cc4O)n[nH]c3C(=O)N2Cc2cccnc2)cc1OC (stereo not drawn)	GalR3 antagonist 64 | GalR3 antag conf 67 | HEK-CNG parental inactive
O=C(CSc1nnc(-c2cccnc2)n1-c1ccccc1)c1ccccc1Cl	none (no result: SRC1 inh, SRC3 inh, NR5A2 inv ag, GalR3 antagonist)
O=C(CNCc1ccc(F)cc1)Nc1ccccc1[N+](=O)[O-]	GalR3 antagonist 23.6 | GalR3 antag conf inactive | HEK-CNG parental inactive
COC(=O)[C@]12C[C@H](CC(=O)NCC3CCCCC3)C(=O)N(CCC3=CCCCC3)C1=C[C@H](C(C)(C)C)O[C@@H]2C	none (no result: SRC1 inh, SRC3 inh, NR5A2 inv ag)
CC(C)n1cnc2c(N(C)c3cccc(Cl)c3)nc(N(CCO)CCO)nc21	none (no result: GalR3 antagonist) | GalR3 antag conf inactive | HEK-CNG parental inactive
COc1ccc2[nH]c3c(c2c1)CCN1C(=O)N([C@@H](C)C(=O)NCCc2ccc(OC)c(OC)c2)C(=O)[C@]31C	GalR3 antagonist 26 | GalR3 antag conf inactive | HEK-CNG parental inactive
NS(=O)(=O)c1ccc(O)c(NC(=O)c2ccc([N+](=O)[O-])cc2)c1	GalR3 antagonist 20 | GalR3 antag conf inactive | HEK-CNG parental inactive
CC1CC(O)C2C3(C)CCCC2(COC3=O)C12CCC1(CCOC1=O)O2 (stereo not drawn)	none
CCC(Sc1nc2n[nH]c(C)c2c(=N)n1-c1cccc(Cl)c1C)C(=O)N(CC)CC (stereo not drawn)	GalR3 antagonist 16.6 | GalR3 antag conf 71.1 | HEK-CNG parental inactive
CCn1c2ccccc2c2cc(C3C(C#N)=C(N)Oc4n[nH]c(COC)c43)ccc21 (stereo not drawn)	GalR3 antagonist 41 | GalR3 antag conf 26 | HEK-CNG parental inactive
Brc1ccc(OCCCN2CCOCC2)cc1	GalR3 antagonist 16.4 | GalR3 antag conf inactive | HEK-CNG parental inactive
Cn1c(=O)c2c(nc(NCC3CCCO3)n2Cc2ccccc2)n(C)c1=O (stereo not drawn)	none (no result: GalR3 antagonist) | GalR3 antag conf inactive | HEK-CNG parental inactive
COc1cccc(COc2ncnc3sccc23)c1	none
O=C(Nc1ccc(F)cc1)N[C@@H]1C[C@@H]2O[C@H](CO)CC[C@@H]2O[C@@H]1CCc1ccc(C2=CCCC2)cc1	none (no result: SRC1 inh, SRC3 inh, NR5A2 inv ag, GalR3 antagonist)
O=C(Nc1cccc([N+](=O)[O-])c1)OCc1ccc2c(c1)OCO2	none (no result: SRC1 inh, SRC3 inh, NR5A2 inv ag)
CCOC(=O)CCCCC(=O)c1[nH]c(=O)[nH]c1CSc1nnc2c3ccccc3n(C(C)C)c2n1	GalR3 antagonist 31.4 | GalR3 antag conf 17.6 | HEK-CNG parental inactive
CCCCCCN1CCS(=O)(=O)N(Cc2ccc(OC)cc2)C(C(=O)OC)C1 (stereo not drawn)	none (no result: SRC1 inh, SRC3 inh, NR5A2 inv ag, GalR3 antagonist)
CC(=O)c1ccc(S(=O)(=O)N2CCN(C(C)=O)CC2)cc1	GalR3 antagonist 16 | GalR3 antag conf inactive | HEK-CNG parental inactive
Cc1ccccc1Br	none (no result: SRC1 inh, SRC3 inh, NR5A2 inv ag)
O=C(Oc1ccccc1)c1cc(O)c(O)c(O)c1	none (no result: COUP-TFII inh, SRC2 inh, GalR3 antagonist)
CNC(=O)[C@H]1O[C@@H](n2cnc3c(NCc4cccc(I)c4)nc(Cl)nc32)[C@H](O)[C@@H]1O	GalR3 antagonist 51.4 | GalR3 antag conf 52.5 | HEK-CNG parental inactive
COc1ccccc1-c1cc(C(F)(F)F)nc(S(=O)(=O)CCCC(=O)Nc2cccnc2Cl)n1	GalR3 antagonist 22 | GalR3 antag conf 22 | HEK-CNG parental inactive
CC(=O)N1[C@@H](CO)[C@@H](c2ccc(-c3cccc(F)c3)cc2)[C@@H]1CNCC1CCC1	none (no result: SRC1 inh, SRC3 inh, NR5A2 inv ag, GalR3 antagonist)
CC1CCCc2sc3nc(N4CCN(CCO)CC4)n4ncnc4c3c21 (stereo not drawn)	GalR3 antagonist 22 | GalR3 antag conf 43 | HEK-CNG parental 1.9
CN(c1ncnc(N)c1[N+](=O)[O-])C1CCS(=O)(=O)C1 (stereo not drawn)	none
CN(c1ccc(F)cc1)S(=O)(=O)c1ccc(Cl)c(C(=O)Nc2ccncc2)c1	none
CC(C)c1ccc(NC(=O)c2ccc(-c3ccnn3C)c3ccoc23)cc1	none (no result: COUP-TFII inh, SRC2 inh, GalR3 antagonist)
Fc1ccc(/C=N/NC(=S)Nc2cccnc2)cc1	GalR3 antagonist 21.4 | GalR3 antag conf inactive | HEK-CNG parental inactive
Cc1nc(-c2cccc(NC(=O)c3ccc(-n4nccc4C)cc3)c2)cs1	none
COc1ccc(OCC(O)CNC(=O)c2ccc(OC)cc2)cc1 (stereo not drawn)	GalR3 antagonist 14 | GalR3 antag conf inactive | HEK-CNG parental inactive
COc1ccc(-c2cnc3c(NC=O)cc(-c4ccc(S(C)(=O)=O)cc4)cn23)cc1OC	none
CCOc1ccccc1Nc1cc2n(c(=O)n1)CCc1cc(OC)c(OC)cc1-2	GalR3 antagonist 53 | GalR3 antag conf 67 | HEK-CNG parental inactive
COc1ccc(OCC(O)CNC(=O)c2ccc(Br)cc2)cc1 (stereo not drawn)	none
COc1ccc(-c2c3c(=O)n(C)c(=O)n(C)c3cn2-c2cc(OC)ccc2OC)cc1	GalR3 antagonist 18 | GalR3 antag conf 20 | HEK-CNG parental inactive
CC(=O)N1CCN(c2ccnc3cc(Cl)ccc23)CC1	none
COc1ccccc1N=Nc1nc(-c2ccccc2)c(-c2ccccc2)[nH]1	none
CCOCCCNS(=O)(=O)c1ccccc1	none
COc1ccc(-c2nc3ccccc3n2Cc2ccccc2)cc1	none
COc1ccc(-n2c(C)cc(C(=O)COC(=O)Cn3cnc4ccccc43)c2C)cc1	GalR3 antagonist 100 | GalR3 antag conf 89 | HEK-CNG parental inactive
CCN(CC)S(=O)(=O)c1cc(C(=O)Nc2cccnc2)ccc1Cl	none
OCc1c(Cl)nc2ccccn12	GalR3 antagonist 14.2 | GalR3 antag conf inactive | HEK-CNG parental inactive
CCN(CC)C(=O)CC[C@@H]1CC[C@]2(CCCN(Cc3ccncc3)C2)O1	none (no result: SRC1 inh, SRC3 inh, NR5A2 inv ag, GalR3 antagonist)
